Assay outcomes (PubChem BioAssay)
HT1080 IDH1KD tx: kills HT-1080 cells with IDH1 knockdown; HT-1080 IDH1 knockdown viability, ATP luminescence, 48 h; Potency, µM (doses to about 46.1 µM), for inactives: top-dose activity, negative = toxicity, most hits filed as cytotoxic; 360,000 tested, 2% active;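 also: 0% = DMSO wells and -100% = cell-free medium wells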
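% activity derives from luminescence (CellTiter-Glo), normalised to DMSO and no-cell wells. HT-1080-IDH1KD cells, 750/well, had 48 h compound exposure at 37 °C.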
KB-V1 cytotox: KB-V1 MDR subline cytotoxicity | KB-V1 MDR cells viability, CellTiter-Glo, 72 h | Potency, µM (series often up to 46.1 µM), most hits filed as cytotoxic | 400,000 tested, 3.4% active; also: nearly all actives have a fitted effect of over 60% in size
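Drug-selected KB-V1 cells, grown in DMEM lacking phenol red with 10% FBS, receive compound titrations; after three days at 37 degrees C, surviving cell ATP is quantified by CellTiter-Glo luminescence and responses normalized and curve-fitted.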
KB-3-1 tox: kills parental KB-3-1 adenocarcinoma cells; KB-3-1 viability, CellTiter-Glo ATP luminescence, 72 h; Potency, µM (doses to about 46.1 µM), actives largely listed as cytotoxic; 400,000 tested, 1.4% active; AID 1347075; also: nearly all actives have a fitted effect of over 60% in size
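KB-3-1 parental drug-naive adenocarcinoma cells in DMEM/10% FBS, incubated 72 h at 37 C with pin-transferred compounds across a concentration series. Viability by CellTiter-Glo luminescence; concentration-response curves fitted after normalization.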
TDP1 cell noCPT: qHTS for Inhibitors of human tyrosyl-DNA phosphodiesterase 1 (TDP1): qHTS in cells in absence of CPT; DT40 Tdp1-/- hTDP1 cells, no CPT, ATP luminescence, 48 h; Potency, µM (titrated, usually from 46.2 µM), without a hit: at the top dose activity change, negative = growth inhibition, actives largely listed as inhibitors; 420,000 tested, 15% active; AID 686978, 2013; also: nearly all actives have a fitted effect of over 55% in size
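Luminescent ATP content (CellTiter-Glo) served as the growth readout. Knockout chicken DT40 cells expressing human TDP1 were exposed to compounds without camptothecin for a minimum 48 hr at 37 °C.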
HT1080-NT tox: kills 2HG-producing HT-1080-NT fibrosarcoma cells. HT-1080-NT fibrosarcoma viability, CellTiter-Glo ATP luminescence, 48 h. Potency, µM (highest dose often 46.1 µM), for the others: at the highest dose activity, negative = less viability, most hits filed as cytotoxic. 360,000 tested, 1.6% active. AID 686970;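 also: NT is the 2HG producing partner of a matched IDH1 knockdown line; 0% = DMSO-treated cells and -100% = media-only wells without cells; nearly all actives have a fitted effect of over 55% in size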
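A 48-hour cytotoxicity screen used HT-1080-NT cells plated 2 hours before compound delivery. ATP-based CellTiter-Glo luminescence measured viability, normalized to DMSO and no-cell controls.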
DT40 TDP1 CPT: growth inhibition of DT40 Tdp1-/-;hTDP1 cells with camptothecin (screen for TDP1 inhibitors). AID 686979. Potency, µM (top dose mostly 46.2 µM), for inactives: at the highest dose activity change, negative = growth inhibition, usual class: inhibitors. chicken DT40 Tdp1-/-;hTDP1 cells + 20 nM CPT, ATP luminescence, 48 h. 420,000 tested, 12% active; also: nearly all actives have a fitted effect of over 55% in size
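Cell growth measured by CellTiter-Glo luminescence after a minimum 48 h, 37 C compound exposure with 20 nM CPT in Tdp1-knockout DT40 cells stably expressing hTDP1, seeded 400/well; qHTS titration format.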
Numbers without * were called inactive; i = inactive; ? = inconclusive; . = not tested or not shown; [ ] = remark or other dose. Shown are actives, neighbours in structure and some others; about 19% of the full set was active somewhere. Calls follow the shape of the dose curve; as a rule, active = well fitted curve in the direction sought with a large enough effect; inconclusive = small, poorly fitted or top-dose-only effect, or another doubt; inactive = no such curve, though single readings can be large; an effect the other way counts as inactive or inconclusive. Unless noted, % is scaled to controls: 0 for no effect and ±100 for the full control effect; potency is read from the fitted curve at half-maximal effect.

SMILES	HT1080 IDH1KD tx	KB-V1 cytotox	KB-3-1 tox	TDP1 cell noCPT	HT1080-NT tox	DT40 TDP1 CPT
CC(=NO)c1ccc2c(c1)C(=NO)c1ccccc1-2	17%	i	i	21µM*	25%	16µM*
COC(=O)c1ccc2c(=O)n(Cc3ccc(C(=O)NC4CCCC4)cc3)c(=S)[nH]c2c1	2%	i	i	?	5%	?
COCCOC(=O)c1c(C)oc2ccc(NS(=O)(=O)c3ccccc3)cc12	4%	i	i	-23%	10%	-3%
COc1ccc(CNC(=O)C2CCN(S(=O)(=O)c3ccc(-c4nn[nH]n4)cc3)CC2)cc1	7%	i	i	-12%	0%	-5%
CCOc1ccc2oc(-c3ccccc3)c(C(N)=O)c2c1	-2%	i	i	-16%	20%	0%
Cc1cc(=O)oc2c3c(cc(OCC(=O)N4CCC[C@H]4C(=O)O)c12)OC(C)(C)CC3	1%	i	i	-4%	-6%	-7%
CCCN(CCC)CCCNC(=O)C1CCCN(S(=O)(=O)c2cccc3nsnc23)C1 (configuration not stated)	.	.	.	-5%	.	10%
O=C(NC12CC3CC(CC(C3)C1)C2)c1ccc(-c2cccc(Cl)c2)o1	-9%	?	i	?	-7%	?
Cc1cccc(NC(=O)NCCN2CCN(c3ccccc3)CC2)c1C	2%	i	i	0%	13%	-8%
O=C(COC(=O)c1cnccn1)N=c1sccn1Cc1ccccc1Cl	10%	i	i	-14%	7%	4%
COCCNC(=O)C1(C)Cc2c(-c3ccc(N(C)C)cc3)ccnc2O1 (configuration not stated)	-21%	i	i	4.6µM*	-24%	5.2µM*
COc1ccc(NC(=O)Nc2cccc3c2O[C@H](CN(C)C(=O)Nc2ccc(C(F)(F)F)cc2)[C@@H](C)CN([C@H](C)CO)C3=O)cc1	-19%	?	i	16µM*	-16%	26µM*
O=C(CCc1nc(-c2ccccc2F)no1)NC1CCCCCC1	5%[9.24 µM]	16µM*	?	29µM*	1%	?
COc1ccc(Cl)cc1-c1cc(C(=O)N[C@H](C)c2ccccc2)[nH]n1	12%	i	i	3.7µM*	?	2.6µM*
C=CCNC(=O)COc1cc(C)ccc1C	-3%	i	i	?	1%	-22%
O=C(c1n[nH]c2c1CCCC2)N1CCOc2ccc(C(O)C(c3ccccc3)c3ccccc3)cc2C1 (configuration not stated)	.	.	.	?	.	19%[9.04 µM]
COc1ccc(-c2cc3ccccc3n2CC(O)CNCCO)cc1 (configuration not stated)	-16%	i	i	15µM*	-24%	23µM*
O=C1N[C@@H](Cc2ccccc2)COC(=O)[C@@H](Cc2ccc(F)cc2)CC/C=C/C[C@@H]1CC(=O)N(CCO)Cc1ccccc1	-10%	?	?	?	-20%	?
COc1ccccc1-n1cc(CN2CCC3(CCC(CNC(=O)c4ccccc4)O3)CC2)cn1 (configuration not stated)	.	.	.	-27%	.	17%[9.04 µM]
COc1ccc2[nH]c(=O)c(CNc3ccccc3C)cc2c1	1%	i	i	23µM*	-7%	9.2µM*
Cc1cc(C(=O)CSc2n[nH]c(N)n2)c(C)n1-c1cccc(F)c1	?	i	i	?	-28%	?
COc1ccc(Cc2nnc(Nc3c(C)cccc3C)o2)cc1OC	-10%	i	i	-15%	-2%	2%
CCn1c(SCC(=O)N2CCN(c3ccccc3)CC2)nnc1-c1c[nH]c2ccccc12	-5%	i	?	?	-1%	21µM*
Cc1ccc(NS(=O)(=O)c2ccc3[nH]c4c(c3c2)CCCCCC4)cc1	.	i	?	?	.	26µM*
COc1ccc(CNC(=O)c2ccc3nc(CCc4ccccc4)oc3c2)cc1	.	i	i	-23%	.	?
SMILES	HT1080 IDH1KD tx	KB-V1 cytotox	KB-3-1 tox	TDP1 cell noCPT	HT1080-NT tox	DT40 TDP1 CPT
CN(CC(=O)Nc1cccc(F)c1)C(=O)CCCn1c(=O)oc2ccccc21	2%	i	i	-4%	0%	?
COc1ccc(CCN(C)C(=O)c2oc3ccccc3c2C)cc1OC	0%	i	i	?	0%	?
COc1ccc2cc(CN(Cc3cccnc3)S(=O)(=O)c3ccccc3)c(=O)[nH]c2c1	-2%	16µM*	?	?	-7%	?
CC1CCCN(CC(O)COc2ccc(Cl)cc2)C1 (configuration not stated)	-20%	i	i	-12%	5%	-11%
Cc1ccc(-c2cnc3c(Cl)c(C)nn3c2)cc1	-26%	12µM*	?	10µM*	-8%	21µM*
CCN(CC)c1ccc(CNc2ccc3c(c2)ncn3C(C)(C)C)cc1	-23%	i	i	?	-5%	16µM*
CC(C)(C)OC(=O)N1CCC(c2c(C(=O)NCc3ccccc3)cnn2-c2ccccc2)CC1	.	i	i	?	.	?
